Bioassay records as filed in PubChem.
This is a sample that favours compounds with a hit; in the whole collection about 4.7% have one here.
D1 antagonist: human D1 dopamine receptor antagonism. P21728. HEK293 TREx D1 cells, calcium flux, dopamine EC80; stronger effect = lower value. activity change, negative = inhibition, % at 10 µM. hit rate 3.2% among 360,000. AID 504652; in the data active = activity change below about -30%; note: % is set by controls: 0 for no effect and ±100 for the full control effect
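Using tetracycline-induced force-coupled D1 Hek293 cells and a calcium dye, signals were followed for 180 s after compound, then for 180 s after EC80 dopamine, to detect inhibitors.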
D1 ag: human D1 receptor agonism; activation, % at 2 µM; HEK293 T-REx D1 cells, calcium flux, agonist mode; P21728; hit rate 1% among 360,000; in the data active = activation above about 30%; note: 0% is about no effect
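Agonism was scored from calcium flux recorded over 180 s (1 read/s) after pintool compound addition, following a 10-cycle baseline. Cells were inducible force-coupled HEK293 TREx D1, plated overnight at 30 C and loaded with no-wash calcium dye.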
D1 PAM: enhances dopamine response at the human D1 receptor | P21728 | HEK293 TREx D1 cells, calcium flux, dopamine EC20 potentiation | potentiation, % at 10 µM | hit rate 0.036% among 360,000 | AID 504651; in the data active = potentiation above about 30%; note: 0% is about no effect
TRHR enhancer-1: allosterically enhances the human TRH receptor | P34981 | TRHR cells, fluo-8 calcium fluorescence, EC20 TRH enhancement | enhancement, % at 2 µM | hit rate 0.66% among 360,000; in the data active = enhancement above about 30%; note: 0% is about no effect
Target sequence (P34981 whole entry, looked up): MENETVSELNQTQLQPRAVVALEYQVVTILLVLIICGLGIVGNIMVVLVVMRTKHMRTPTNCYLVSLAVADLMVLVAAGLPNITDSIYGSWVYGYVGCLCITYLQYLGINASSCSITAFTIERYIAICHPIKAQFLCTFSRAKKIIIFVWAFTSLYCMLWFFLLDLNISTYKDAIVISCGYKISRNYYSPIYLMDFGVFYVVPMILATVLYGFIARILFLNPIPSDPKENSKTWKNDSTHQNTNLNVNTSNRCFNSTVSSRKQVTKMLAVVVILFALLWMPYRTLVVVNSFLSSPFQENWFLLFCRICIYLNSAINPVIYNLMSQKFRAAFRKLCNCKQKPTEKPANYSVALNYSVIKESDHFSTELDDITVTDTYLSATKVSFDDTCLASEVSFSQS
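Enhancer read-out: after compound pinning and an initial kinetic agonist-mode read, an EC20 of TRH (10 nM final) was injected and fluo-8 calcium signal (Ex 480/Em 530) followed at 1 s/cycle for 100 cycles in TRHR-expressing cells.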
TRHR agonist-1: activates the human TRH receptor. TRHR cells, calcium flux fluo-8, FDSS agonist mode. activation, % at 2 µM. hit rate 0.18% among 360,000; in the data active = activation above about 30%; note: 0% is about no effect
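Fluo-8-loaded TRHR cells; 10 s baseline, compound added, kinetic Ca2+ fluorescence read 1/s, agonist mode.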
TRHR enhancer-2: human TRH receptor allosteric enhancement confirmation | shares compounds with TRHR enhancer-1 | TRH receptor cell assay, enhancer confirmation qHTS | activity change, negative = inhibition, % at 46.1 µM | 970 tested, under 10 active | AID 493076;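 note: compound effect scored on response to added TRH at EC20 of 10 nM; 0% is about no effect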
TRHR agonist-2: human TRH receptor agonism confirmation. TRHR-expressing cells, agonist activation read-out. AID 493078. shares compounds with TRHR enhancer-1. hit rate 8% among 970. Potency, µM (top dose mostly 46.1 µM), for inactives: at the top dose activation, hits mostly activators; note: potency is the fitted concentration of half-maximal effect; 0% is about no effect; nearly all actives have a fitted effect of over 75% in size
Active calls of the source: *; ? = inconclusive; · = not tested or not shown. Unless noted, calls come from the whole dose curve; as a rule, active = well fitted curve in the direction sought with a large enough effect; inconclusive = small, poorly fitted or top-dose-only effect, or another doubt; inactive = no such curve, though single readings can be large; an effect the other way counts as inactive or inconclusive.

SMILES	D1 antagonist	D1 ag	D1 PAM	TRHR enhancer-1	TRHR agonist-1	TRHR enhancer-2	TRHR agonist-2
O=C(O)C1CC(=O)N(Cc2ccccc2)C1 (centres undefined)	-22	1	-12	5	2	·	·
Cc1cc(C)cc(NC(=O)N2CCC(N3CCCCC3)CC2)c1	-6	0	-2	15	1	·	·
O=[N+]([O-])c1ccc(/C=N/NC(=S)Nc2ccccc2)o1	-3	9	-4	-4	-1	·	·
O=C(NCc1cccs1)c1cccnc1C(=O)O	-8	2	0	7	51*	-2	-1%
CCc1cc(=O)[nH]c(SCc2ccc(C)cc2)n1	22	2	-5	54*	0	-1	-1%
O=c1cc2oc3cc(O)c(O)cc3c(-c3ccccc3O)c-2cc1O	-14	46*	1	4	47*	5	10µM*
Cc1ccc(OCC(=O)c2cc(C)n(C)c2C)c([N+](=O)[O-])n1	-3	5	-3	44*	0	-5	0%
CCOC(=O)C1CCN(c2nc3c(S(=O)(=O)c4ccc(C)c(C)c4)nnn3c3ccc(Cl)cc23)CC1	-5	2	-8	-3	0	·	·
NS(=O)(=O)c1ccc(CCNC(=O)Cn2c(=O)c3cccn3c3ccc(F)cc32)cc1	-13	11	-2	-3	0	·	·
N#CN1CCC(NC(=O)c2ccc(C(F)(F)F)cc2)CC1	-1	0	-5	2	-1	·	·
COC(=O)CN1C(=O)C(C)(C)c2cc(S(=O)(=O)Nc3ccc(Br)cc3F)ccc21	19	4	-2	-1	1	·	·
CC1CC(C)CN(c2ccc([N+](=O)[O-])nc2)C1 (centres undefined)	-9	0	0	2	-1	·	·
CCOc1ccc(C2c3c(oc4cc(C)c(C)cc4c3=O)C(=O)N2c2ccccn2)cc1 (centres undefined)	5	0	-2	1	0	·	·
O=C(N/N=C/c1sc2ccccc2c1O)c1ccccc1	10	60*	-1	-6	38*	1	21µM*
CN1OCC(S(=O)(=O)c2ccccc2)C1c1ccccc1 (centres undefined)	-9	2	0	44*	0	8	3%
CCC(=O)NC1=C(NC(C)c2ccccc2)C(=O)c2ccccc2C1=O (centres undefined)	5	3	5	50*	0	-5	2%
C=C1C(=O)O[C@H]2[C@H]1[C@@H](O)CC(=C)[C@@H]1CC(=O)[C@@H](C)[C@H]21	11	4	1	52*	1	-6	1%
Cc1cccc(N2CCN(C(=O)c3cn(CC(C)C)c(=O)c4c3c3ccccc3n4C)CC2)c1C	18	-1	0	4	2	·	·
CCOC(=O)C1C(=O)NC(c2ccccc2)=NC1c1ccc(Cl)cc1 (centres undefined)	-11	1	0	-3	0	·	·
COc1cccc(C2CC(c3ccc(NS(C)(=O)=O)cc3)=NN2C(=O)c2ccccc2)c1OC (centres undefined)	-21	6	-2	50*	0	-5	4%
Cc1cc(OCCCCNC(C)C)cc(C(C)C)c1	-3	7	2	42*	0	10	2%
COc1ccc2oc(=O)c(C(=O)NC3CCCCCC3)cc2c1	5	0	0	51*	0	-2	-1%
CCCc1cc(C(=O)Nc2c(C)nn(Cc3ccc(Cl)c(Cl)c3)c2C)no1	-12	9	0	9	-1	·	·
COc1cccc(S(=O)(=O)NCc2ccc(C(=O)Nc3ccc(Cl)c(Cl)c3)cc2)c1	-15	23	0	14	4	·	·
Cc1ccc(C[C@H](C(=O)O)N2C(=O)c3ccc(C(=O)O)cc3C2=O)cc1	7	2	6	-8	1	·	·
SMILES	D1 antagonist	D1 ag	D1 PAM	TRHR enhancer-1	TRHR agonist-1	TRHR enhancer-2	TRHR agonist-2
Cc1cc(C)n(-c2nc3nonc3nc2-n2nc(C)cc2C)n1	-2	1	0	54*	0	-4	4%
CCOC(=O)C1CCN(C(=O)c2cc3c(ccc4ccccc43)o2)CC1	3	-1	-6	42*	-1	-5	2%
CN(C)CCSc1nc(-c2ccccc2)nc2c1COC(C)(C)C2	·	2	-4	46*	0	1	2%
CCC(C)(C)NC(=O)C(c1cccn1C)N(C(=O)Cn1nnc2ccccc21)c1ccc(F)cc1 (centres undefined)	2	6	1	-17	29	-4	?
Cn1nc(C(=O)Nc2nc3ccc(S(C)(=O)=O)cc3s2)ccc1=O	·	1	2	45*	0	-5	1%
COc1cc(NC(=O)[C@@H](NC(=O)N2CCn3c2nc2ccccc23)C(C)C)cc(OC)c1	22	-1	10	43*	0	1	2%
Cc1cccc(N2CCN(C(=O)NC3CCCCC3)CC2C)c1 (centres undefined)	-20	3	2	42*	0	-9	2%
CC1CCCC(C)N1C(=O)CN1C(=O)NC2(CCOc3ccccc32)C1=O (centres undefined)	-31*	5	-4	45*	0	5	8%
CCN1CCN(C(=O)CCS(=O)(=O)c2cc3c(cc2Cl)NC(=O)CO3)CC1	-15	1	-6	2	0	·	·
COC(=O)c1nnn(-c2nc(N(C)C)nc(N(C)C)n2)c1C	-12	19	-4	57*	-1	-4	-1%
CCOC(=O)c1c(C)oc2ccc(N(C(=O)Oc3ccccc3)S(=O)(=O)c3ccc(CC)cc3)cc12	-5	3	0	5	0	·	·
O=[N+]([O-])c1ccc2sc(SCc3nc4ccccn4c3Br)nc2c1	-18	1	-8	41*	-1	-7	3%
C#CCn1cccc(C(=O)Nc2ccc(OC)cc2)c1=O	3	2	-3	45*	0	-3	-1%
COc1ccc(S(=O)(=O)N2CCN(c3ccc4nnc(-c5ccccc5)n4n3)CC2)cc1	-4	1	0	48*	0	4	-1%
CCc1cc2c(COC(=O)c3cccc(S(C)(=O)=O)c3)cc(=O)oc2cc1O	-10	3	-3	-1	0	·	·
Cc1nn(C)c2c1c(C(F)(F)F)cc(=O)n2CC(=O)Nc1ccc(F)cc1F	8	6	-3	4	-1	·	·
COc1ccc(OC)c(/C=C/c2nc3ccccc3[nH]c2=O)c1	-2	62*	-1	-4	26	5	18µM*
Cn1nccc1C(=O)Nc1sc2c(c1C(N)=O)CCCC2	2	2	-2	2	32*	-1	3%
CCc1ccc2oc(-c3cc(NC(=O)C(C)C)cc(C)c3O)nc2c1	1	0	-2	-2	1	·	·
CCOc1ccc(-c2c(C)nn3c(C)c(C(=O)Nc4ccccc4C(=O)OC)cnc23)cc1OCC	-3	2	0	10	0	·	·
